The record followed here is PubChem BioAssay (EPA / NIEHS).

A word on the AC50: it is the concentration giving half of the maximal activity seen.

Experiment [1] in a line: APR_HepG2_CellCycleArrest_1hr: Apredica 1-hour HepG2 Assay for Cell Cycle Arrest (AID 2282666). To be noted: high-content imaging, actives raise or lower the signal. Put shortly: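 Cell cycle arrest scored from nuclear DNA content (Hoechst 33342) using high-content imaging of fixed HepG2 cells after 1 h treatment across 0.39–200 uM, in duplicate. Gain or loss fitted relative to 0.5% DMSO.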

Experiment [2] can be described thus: ACEA_ER_80hr: ACEA Biosciences xCELLigence Real-Time Cell Analysis on Estrogen Receptor Agonism for Proliferation (AID 2282667; active = hit-call score of the fitted dose curve at least 0.9, where 1 is the maximum). The following applies: T47D proliferation, impedance (xCELLigence), 80 h. Summed up:
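Estrogen-driven proliferation is captured as electrode impedance in T47D cells 80 h after compound addition. Test articles ran at 8 concentrations, 1:4 dilutions from 100 uM final, in two replicate plates.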

Experiment [3] can be described thus: APR_HepG2_CellLoss_1hr: Apredica 1-hour HepG2 Assay for Cell Loss (AID 2282668).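 Note: curves fitted both ways against DMSO so gain or loss of cells counts.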 To be noted: high-content imaging. Summed up: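 Cell number comes from high-content imaging of Hoechst-labelled nuclei in fixed HepG2 cells. Cells were exposed for 1 h to ten concentrations from 0.39 to 200 uM in 0.5% DMSO. Gain or loss was fitted against DMSO controls.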
Experiment [4] in a line: APR_HepG2_MicrotubuleCSK_1hr: Apredica 1-hour HepG2 Assay for Microtubule CSK Stabilty (AID 2282669). The following applies: HepG2 microtubule cytoskeleton imaging, actives raise or lower the signal. Put shortly:
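Alpha-tubulin immunofluorescence, imaged by automated high-content microscopy with Hoechst nuclear segmentation, measured cytoskeletal change after 1 h dosing of HepG2 at 0.39–200 uM in 0.5% DMSO. Activity fitted in both directions relative to DMSO.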

A short description of experiment [5]: APR_HepG2_MitoticArrest_1hr: Apredica 1-hour HepG2 Assay for Mitotic Arrest (AID 2282672). The following applies: high-content imaging, actives raise or lower the signal. Summed up:
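Ten-point concentration series (0.39 to 200 uM, duplicates, 0.5% v/v DMSO) applied to human HepG2 liver cells for 1 hr. High-content imaging of phospho-histone H3 and Hoechst-stained nuclei after fixation and permeabilization; DMSO-normalised bidirectional fit.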

Experiment [6] is described as follows: APR_HepG2_P-H2AX_1hr: Apredica 1-hour HepG2 Assay for H2AX Phosphorylation (AID 2282673). To be noted: high-content imaging, actives raise or lower the signal. Put shortly:
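Phospho-H2A.x immunofluorescence (1:200, FITC secondary) plus Hoechst nuclear stain, quantified by high-content imaging in HepG2 after 1 hr compound exposure. Ten concentrations, 0.39 to 200 uM, in duplicate with 0.5% DMSO; fit both directions against DMSO.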

Experiment [7] can be described thus: APR_HepG2_MitoMembPot_1hr: Apredica 1-hour HepG2 Assay for Mitochondrial Membrane Potential (AID 2282675). To be noted: imaging, actives raise or lower the signal. Summed up: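 Mitochondrial membrane potential read as MitoTracker Red CMXRos intensity by automated imaging of fixed HepG2 cells. Dye at 250 nM for 30 min pre-fixation; compounds 0.39 to 200 uM for 1 hour, duplicate wells, 0.5% DMSO.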

Experiment [8] in a line: APR_HepG2_CellCycleArrest_24hr: Apredica 24-hour HepG2 Assay for Cell Cycle Arrest (AID 2282905).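 Note: cell cycle arrest scored as ratio of 2N to 4N nuclear DNA content.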 The following applies: imaging, actives raise or lower the signal. Summed up:
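After 24 h exposure at 0.39–200 uM in 0.5% DMSO, fixed cells received Hoechst 33342 staining. Imaging quantified per-nucleus DNA content; gain or loss fitted against DMSO controls.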

Experiment [9] in a line: APR_HepG2_NuclearSize_24hr: Apredica 24-hour HepG2 Assay for Nuclear Size (AID 2282907). The following applies: high-content imaging, actives raise or lower the signal. Summed up: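 Nuclear size from Hoechst 33342-stained, formaldehyde-fixed HepG2 nuclei imaged by high-content microscopy, after 24 h dosing at ten concentrations from 0.39 to 200 uM in 0.5% DMSO; gain or loss relative to DMSO baseline.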

Experiment [10] in a line: APR_HepG2_CellLoss_24hr: Apredica 24-hour HepG2 Assay for Cell Loss (AID 2282908).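 For AC50: fit in both directions so a hit may be cell loss or gain.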 The following applies: high-content imaging. Put shortly: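 Nuclei stained with Hoechst 33342 after formaldehyde fixation (3.7%) were imaged at 20x to count cells. Exposure lasted 24 hr, at ten concentrations from 0.39 to 200 uM in duplicate, with 0.5% v/v DMSO. Fit bidirectional, relative to DMSO.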

Experiment [11] can be described thus: APR_HepG2_MitoticArrest_24hr: Apredica 24-hour HepG2 Assay for Mitotic Arrest (AID 2282910). The following applies: high-content imaging, actives raise or lower the signal. Put shortly:
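High-content imaging of fixed HepG2 cells labeled with Hoechst 33342 and anti-phospho-histone H3, after 24 h treatment. Ten concentrations 0.39 to 200 uM in duplicate, final DMSO 0.5%; changes fitted both directions relative to DMSO.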

A short description of experiment [12]: APR_HepG2_MitoMembPot_24hr: Apredica 24-hour HepG2 Assay for Mitochondrial Membrane Potential (AID 2282911). To be noted: imaging, actives raise or lower the signal. Summed up:
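Mitochondrial dye uptake (MitoTracker Red CMXRos, 250 nM, 30 min pre-fixation) in HepG2 after 24 hr compound exposure, 0.39–200 uM; ArrayScan images at 20x, activity fitted in both directions relative to DMSO.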

Experiment [13] can be described thus: APR_HepG2_MitoMass_24hr: Apredica 24-hour HepG2 Assay for Mitochondrial Mass (AID 2282912). The following applies: high-content imaging, actives raise or lower the signal. Put shortly:
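Endpoint is MitoTracker Red CMXRos (250 nM, 30 min, pre-fixation) intensity from 20x high-content imaging, nuclei located by Hoechst. Human HepG2 cells received ten concentrations from 0.39 to 200 uM in 0.5% DMSO for 24 hr, duplicate wells. Bidirectional fit relative to DMSO.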

Experiment [14] in a line: APR_HepG2_p53Act_24hr: Apredica 24-hour HepG2 Assay for p53 Activation (AID 2282913).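 Note: p53 protein immunofluorescence averaged per cell in HepG2 with Hoechst nuclei.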 To be noted: high-content imaging, actives raise or lower the signal. Put shortly:
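Following 24 hr dosing of HepG2 at 0.39–200 uM, the cells undergo formaldehyde fixation, Triton permeabilization and multiplexed antibody labeling that includes p53 (Cy5). Signal from the imaging is referenced to DMSO solvent controls.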

Experiment [15] is described as follows: APR_HepG2_CellCycleArrest_72hr: Apredica 72-hour HepG2 Assay for Cell Cycle Arrest (AID 2282914). To be noted: high-content imaging, actives raise or lower the signal. Put shortly:
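Using multiplexed high-content imaging, HepG2 nuclei stained with Hoechst 33342 (2 ug/mL) were analysed for DNA content after fixation and permeabilization. Treatment lasted 72 hr across 0.39–200 uM in duplicate with final DMSO 0.5% v/v; DMSO served as negative control.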

Experiment [16] in a line: APR_HepG2_MicrotubuleCSK_24hr: Apredica 24-hour HepG2 Assay for Microtubule CSK Stabilty (AID 2282909). The following applies: HepG2 microtubule cytoskeleton imaging, actives raise or lower the signal. Put shortly:
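Fixed HepG2 cells were stained for alpha-tubulin and imaged after 24 hr exposure to ten concentrations spanning 0.39–200 uM in 0.5% DMSO. Signal change was fitted in both directions relative to DMSO; taxol was the positive control.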

Experiment [17] is described as follows: APR_HepG2_MitoMass_1hr: Apredica 1-hour HepG2 Assay for Mitochondrial Mass (AID 2282674). To be noted: high-content imaging, actives raise or lower the signal. Put shortly:
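Mitochondrial mass is taken from MitoTracker Red CMXRos (250 nM, 30 min, pre-fixation) fluorescence imaged at 20x in HepG2 cells. Exposure lasted 1 hr across ten concentrations, 0.39 to 200 uM, 0.5% DMSO; DMSO baseline, bidirectional fitting.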

The nature of experiment [18]: APR_HepG2_StressKinase_1hr: Apredica 1-hour HepG2 Assay for Stress Kinase (AID 2282906). The following applies: HepG2 stress kinase (phospho-c-Jun) imaging, actives raise or lower the signal. Put shortly: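 High-content imaging of phospho-c-Jun immunostaining (with Hoechst nuclear identification) after a 1 h exposure of HepG2 cells to 10 concentrations from 0.39 to 200 uM, final DMSO 0.5%. Fitted bidirectionally against DMSO.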

Several values for one entry are separate records, joined by “and”; a condition that tells them apart may be missing. Equal values may be shown once. Records with an inconclusive call do not appear. Activity calls are given as the source filed them. Rule for the calls, unless noted: active = hit-call score of the fitted dose curve at least 0.9, where 1 is the maximum; inactive = score below 0.9.

Take `CCOP(=S)(OCC)SCn1c(=O)oc2cc(Cl)ccc21`: the outcome in experiment [1], in experiment [2], in experiment [3], in experiment [4], in [5] and in experiment [6] was inactive. Moreover, the call in [7], in experiment [8], in experiment [9], in [10], in [11] and in [12] was inactive. Further, the result in experiment [13] and in experiment [14] was inactive. In addition, the AC50 in experiment [15] is 85 µM (active).
Consider `COc1nc(C)nc(NC(=O)NS(=O)(=O)c2ccccc2CCC(F)(F)F)n1`, for which the compound was classed as inactive in experiment [1], in experiment [3], in experiment [4], in experiment [6], in [7] and in experiment [8]. The result in [10], in experiment [16], in experiment [11], in experiment [12], in experiment [13] and in experiment [14] was inactive. In addition, the result in experiment [15] was inactive.
For the compound `CC(C)(C)c1ccc(CSc2cnn(C(C)(C)C)c(=O)c2Cl)cc1`, the compound was called inactive in [1], in experiment [3], in [4], in experiment [6], in [17] and in [7]. The compound was called inactive in [18], in experiment [11], in experiment [12], in [13] and in [14]. The AC50 in experiment [2] is 0.00406 µM (active); in experiment [8], 16.1 µM (active); in experiment [10] it was 2.58 µM (active); in experiment [15] it was 16.1 µM (active).
Consider `Cc1ccc(-c2c(Cl)nc(C#N)n2S(=O)(=O)N(C)C)cc1`, for which the outcome in experiment [1], in experiment [3], in experiment [4], in experiment [6], in experiment [8] and in experiment [9] was inactive. Besides, the call in [10], in [11], in experiment [13], in experiment [14] and in experiment [15] was inactive. Besides, the values for the AC50 in [2], in experiment [7] and in experiment [12] were 10.5 µM (active), 100 µM (active) and 78.1 µM (active), respectively.
Turning to `O=C(Nc1ccccc1)Nc1ccnc(Cl)c1`, the call in [1], in [2], in [3], in experiment [4], in experiment [5] and in [6] was inactive. The compound was called inactive in [11], in [12] and in [14]. In addition, the AC50 in experiment [7] was 99.5 µM (active); in [8], 69.9 µM (active); in [10], 84.3 µM (active); in experiment [13], 108 µM (active); in experiment [15], 37.2 µM (active).
`COc1ccc(C(c2ccc(OC)cc2)C(Cl)(Cl)Cl)cc1`: the result in experiment [1], in experiment [3], in experiment [4], in experiment [5], in [6] and in [8] was inactive. Also, the outcome in experiment [18], in [11], in experiment [12], in experiment [13], in experiment [14] and in [15] was inactive. Besides, the AC50 is 10.4 µM (active) and 1.41 µM (active) and 728 nM (active) in experiment [2]; 100 µM (active) in experiment [7]; 60.5 µM (active) in experiment [10].
As to `CN(C)C(=S)SSC(=S)N(C)C`, the outcome in experiment [1], in experiment [3], in experiment [4], in [6], in experiment [17] and in experiment [7] was inactive. The compound was classed as inactive in experiment [8], in experiment [11], in experiment [12], in [13] and in experiment [14]. Also, the AC50 in [2] is 2.06 µM (active); in experiment [18], 3.07 µM (active); in experiment [10] it was 2.3 µM (active); in [15], 0.039 µM (active).
